Shown are actives, neighbours in structure and some others; about 3.1% of the full set was active somewhere.
S16 F2sN tox: toxic to S16 Pmp22-F2sN Schwann cells | Potency, µM (highest dose often 57.5 µM), without a hit: top-dose activity change, negative = cytotoxicity, most hits filed as cytotoxic | S16 Pmp22-F2sN Schwann cells viability, CellTiter-Glo, 24 h | 0.48% of 43,000 active; note: potency is the fitted concentration of half-maximal effect; % is set by controls: 0 for no effect and ±100 for the full control effect; nearly all actives have a fitted effect of over 65% in size
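Viability was measured by CellTiter-Glo luminescence (15 min, room temperature). This followed 24 h at 37 °C of compound exposure (23 nL pin transfer) in S16 Pmp22-F2sN Schwann cells, 500-1,000 per well.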
PMP22 txn: PMP22 gene transcription modulation; Potency, µM (top dose mostly 57.5 µM), without a hit: top-dose activity change, negative = inhibition, hits mostly inhibitors; AID 1508649; 2% of 43,000 active; S16 Pmp22-F2sN Schwann cells, FLuc/NLuc coincidence luminescence, 24 h; active = clear falling dose curves in both reporters; inconclusive = both reporters move, but less clearly or upward; inactive = either reporter flat; the % is the NLuc reporter signal; note: potency is the fitted concentration of half-maximal effect; % is set by controls: 0 for no effect and ±100 for the full control effect
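S16 Schwann cells carrying FLuc/NLuc coincidence reporter in the Pmp22 3' UTR treated with compound 24 h at 37C; FLuc then NLuc luminescence read sequentially by dual-luciferase reagents.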
SKOV3 invasion: inhibitors of ovarian cancer cell adhesion and invasion in omental model | SKOV3ip1-GFP adhesion/invasion on 3D omental model, fluorescence | Potency, µM (highest dose often 45.8 µM), without a hit: top-dose activity change, negative = inhibition, actives largely listed as inhibitors | 0.1% of 46,000 active;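 note: potency is the fitted concentration of half-maximal effect; plate controls were DMSO wells for no effect and tomatine positive control wells for full effect; nearly all actives have a fitted effect of over 65% in size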
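Adhesion/invasion was scored as fixed GFP-labeled SKOV3ip1 cell counts (488/509 nm), normalized to DMSO and tomatine controls. Cancer cells in serum-free medium, with four compound doses (0.36-46 umol/L), sat 2 hr at RT then 16 hr at 37 C on a 48 hr fibroblast/mesothelial/ECM culture.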
p53null 39C tox: p53 null cell cytotoxicity, nonpermissive temperature. AID 904. 0.97% of 55,000 active. H1299 p53-null (neo) cells, 39C, ATPlite viability, 24 h. Potency, µM (doses to about 46.1 µM), inactives show top-dose activity, negative = cell killing, usual class: cytotoxic;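 note: potency is the fitted concentration of half-maximal effect; 0% = DMSO only and -100% = full killing by 100 µM tamoxifen; nearly all actives have a fitted effect of over 50% in size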
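Temperature-shift cytotoxicity format: compound titrations on p53-null or A138V-expressing H1299 cells held 24 hr at 39C, cell ATP then measured, AC50 from Hill model.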
pS6 MEF inh: reduces mTORC1 signaling in Tsc2 and p53 null MEF cells. Tsc2-/- p53-/- MEF, phospho-rpS6 immunofluorescence/PI, 24 h. 0.78% of 44,000 active. AID 493208. Potency, µM (titrated, usually from 38.3 µM), inactives show top-dose activity change, negative = inhibition, most hits filed as inhibitors;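 note: potency is the fitted concentration of half-maximal effect; plate controls were DMSO for no effect and rapamycin for full effect; nearly all actives have a fitted effect of over 50% in size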
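Compounds act on Tsc2-/-, p53-/- fibroblasts carrying an empty vector for 24 h before fixation and dual staining for phospho-S6 and DNA (propidium iodide). Values are percentages of cells above a rapamycin-defined pS6/PI threshold.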
p53null 32C kill: selectivity test: cytotoxicity in p53 null cells, permissive temperature | H1299-neo p53 null cells, ATP luminescence, 24 h, 32C | Potency, µM (top dose mostly 46.1 µM), without a hit: top-dose activity change, negative = cytotoxicity, actives largely listed as cytotoxic | 0.62% of 55,000 active | AID 903;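 note: potency is the fitted concentration of half-maximal effect; 0% = DMSO only and -100% = full killing by 100 µM tamoxifen; nearly all actives have a fitted effect of over 55% in size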
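H1299-neo (p53-null) cells, 600/well, were pre-incubated overnight at 37C, then exposed to compounds at up to 46 uM for 24 hr at 32C. Viability was measured as ATP content by luminescence, and AC50 values came from Hill fits.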
NLuc sat counter: inhibits NanoLuc at saturating substrate, PMP22 counter-screen; Secreted NLuc enzyme (filtered S16 cell medium), Nano-Glo luminescence; shares compounds with PMP22 txn; 4% of 690 active; Potency, µM (doses to about 57.5 µM), without a hit: at the top dose activity change, negative = inhibition, most hits filed as inhibitors; AID 1508638; note: potency is the fitted concentration of half-maximal effect; % is set by controls: 0 for no effect and ±100 for the full control effect
NLuc Km ctr: counter-screen for PMP22 expression modulators: NanoLuc inhibition at Km. shares compounds with PMP22 txn. secreted NLuc enzyme, coelenterazine luminescence, Km conditions. Potency, µM (doses to about 57.5 µM), without a hit: at the highest dose activity change, negative = inhibition, usual class: inhibitors. 5% of 690 active; note: potency is the fitted concentration of half-maximal effect; % is set by controls: 0 for no effect and ±100 for the full control effect
FLuc ctr PMP22: inhibits firefly luciferase, PMP22 counter-screen | shares compounds with PMP22 txn | purified P. pyralis FLuc, luminescence, 10 min | Potency, µM (highest dose often 57.5 µM), inactives show at the top dose activity, negative = inhibition, most hits filed as inhibitors | 690 tested, under 10 active | AID 1508640; note: % of control where 0% means no effect
Target sequence (P08659 whole entry, looked up): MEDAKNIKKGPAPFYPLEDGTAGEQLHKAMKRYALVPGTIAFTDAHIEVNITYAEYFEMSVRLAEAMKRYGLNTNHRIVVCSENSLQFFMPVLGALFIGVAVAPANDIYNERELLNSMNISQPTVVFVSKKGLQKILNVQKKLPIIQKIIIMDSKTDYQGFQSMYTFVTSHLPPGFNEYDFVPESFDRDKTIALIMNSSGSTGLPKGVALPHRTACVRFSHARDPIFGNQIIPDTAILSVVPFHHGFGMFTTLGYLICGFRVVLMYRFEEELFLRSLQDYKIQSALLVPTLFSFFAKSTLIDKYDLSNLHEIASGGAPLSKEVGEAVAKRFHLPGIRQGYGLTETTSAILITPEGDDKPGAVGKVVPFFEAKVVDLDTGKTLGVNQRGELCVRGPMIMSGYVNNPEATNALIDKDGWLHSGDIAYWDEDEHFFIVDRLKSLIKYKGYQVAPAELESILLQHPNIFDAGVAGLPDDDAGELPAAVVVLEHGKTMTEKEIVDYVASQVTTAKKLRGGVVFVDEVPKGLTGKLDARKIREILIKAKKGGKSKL
S16 viab conf: confirmation of cytotoxicity in S16 Pmp22-F2sN Schwann cells (luciferase reporters placed in the Pmp22 gene) | shares compounds with PMP22 txn | S16 Schwann cells viability, CellTiter-Glo ATP luminescence, 24 h | 7% of 690 active | Potency, µM (titrated, usually from 57.5 µM), inactives show top-dose activity change, negative = viability loss, actives largely listed as cytotoxic; note: potency is the fitted concentration of half-maximal effect; % is set by controls: 0 for no effect and ±100 for the full control effect
PMP22 txn conf: PMP22 transcription modulation, confirmatory; shares compounds with PMP22 txn; S16 Schwann cells Pmp22-F2sN, dual luciferase, 24 h; Potency, µM (highest dose often 57.5 µM), for the others: top-dose activity change, negative = inhibition, usual class: inhibitors; 22% of 690 active; AID 1508646; active = clear falling dose curves in both reporters; inconclusive = both reporters move, but less clearly or upward; inactive = either reporter flat; the % is the FLuc reporter signal; note: potency is the fitted concentration of half-maximal effect
Starred values were filed as active, the others as inactive. Unless noted, calls come from the whole dose curve; as a rule, active = well fitted curve in the direction sought with a large enough effect; inconclusive = small, poorly fitted or top-dose-only effect, or another doubt; inactive = no such curve, though single readings can be large; an effect the other way counts as inactive or inconclusive.

What do the screens show for `Cc1ccc(S(=O)(=O)c2nnn3c2nc(N2CCC(C(N)=O)CC2)c2cc(Cl)ccc23)cc1C`?
S16 F2sN tox: inconclusive; PMP22 txn: 16µM*; SKOV3 invasion: -21%; p53null 39C tox: inconclusive; pS6 MEF inh: 1%; p53null 32C kill: 11%

How did CCOc1ccc(NC(=O)c2cc3c(C)nn(-c4ccccc4)c3s2)cc1 do in these assays?
S16 F2sN tox: -7%; PMP22 txn: inconclusive; SKOV3 invasion: -23%; p53null 39C tox: inconclusive; pS6 MEF inh: 18µM*; p53null 32C kill: inconclusive

Results for Cc1c(CCNS(=O)(=O)c2ccccc2)sc2nc(-c3ccc(Cl)cc3)nn12 ?
S16 F2sN tox: inconclusive; PMP22 txn: inconclusive; SKOV3 invasion: inconclusive; p53null 39C tox: inconclusive; pS6 MEF inh: -12%; p53null 32C kill: 23%

How did CC(=O)c1cccc(NC(=O)c2cc3c(s2)-c2c(C)cccc2OC3)c1 do in these assays?
S16 F2sN tox: inconclusive; PMP22 txn: inconclusive; SKOV3 invasion: -1%; p53null 39C tox: inconclusive; pS6 MEF inh: -2%; p53null 32C kill: 10µM*

Results for CCCOC(=O)c1c(C)oc2c1cc(NS(=O)(=O)c1ccc(OCC)cc1)c1ccccc12 ?
S16 F2sN tox: 1%; PMP22 txn: 8.9µM*; SKOV3 invasion: inactive; p53null 39C tox: inconclusive; pS6 MEF inh: inconclusive; p53null 32C kill: -4%; NLuc sat counter: -6%; NLuc Km ctr: 3%; FLuc ctr PMP22: -7%; S16 viab conf: 12%; PMP22 txn conf: inconclusive

Results for COC[C@@H](NC(C)=O)C(=O)NCc1ccccc1 ?
SKOV3 invasion: 4%

Results for COc1ccc2nc(NC(=O)c3nc(S(=O)(=O)Cc4cccc(C)c4)ncc3Cl)sc2c1 ?
S16 F2sN tox: 10µM*; PMP22 txn: 6.2µM*; SKOV3 invasion: inconclusive; p53null 39C tox: inconclusive; pS6 MEF inh: 6.6µM*; p53null 32C kill: -27%

Results for Cc1oc(-c2ccccc2Cl)nc1CN1C(=O)CN=C(c2ccccc2)c2cc(Cl)ccc21 ?
S16 F2sN tox: inconclusive; PMP22 txn: inconclusive; SKOV3 invasion: 1%; p53null 39C tox: -9%; pS6 MEF inh: -8%; p53null 32C kill: 11%

How did Cc1ccc(NC(=O)N(Cc2ccc3c(c2)OCO3)C2CCN(Cc3ccccc3)CC2)cc1C do in these assays?
S16 F2sN tox: inconclusive; PMP22 txn: 14µM*; SKOV3 invasion: inconclusive; p53null 39C tox: -24%; pS6 MEF inh: inconclusive; p53null 32C kill: -5%; NLuc sat counter: -12%; NLuc Km ctr: inconclusive; FLuc ctr PMP22: -2%; S16 viab conf: inconclusive; PMP22 txn conf: inconclusive

What do the screens show for `N#C[C@H](O[C@@H]1O[C@H](CO[C@@H]2O[C@H](CO)[C@H](O)[C@H](O)[C@H]2O)[C@H](O)[C@H](O)[C@H]1O)c1ccccc1`?
SKOV3 invasion: -18%

Results for CCOP(=O)(OCC)C(C)NC(=O)N(CCCl)N=O (configuration not stated) ?
SKOV3 invasion: 13%

Results for COc1ccc(CN2CCN(c3ncnc4sc5c(c34)CCCC5)CC2)cc1F ?
S16 F2sN tox: inconclusive; PMP22 txn: 5.3µM*; SKOV3 invasion: 3%; p53null 39C tox: 53%; pS6 MEF inh: -6%; p53null 32C kill: 57%; NLuc sat counter: -20%; NLuc Km ctr: -2%; FLuc ctr PMP22: -13%; S16 viab conf: -23%; PMP22 txn conf: inconclusive

What do the screens show for `Cc1ccc(-n2c(/C=C\c3ccc(F)c(F)c3)nc3ccccc3c2=O)c(C)c1`?
S16 F2sN tox: inconclusive; PMP22 txn: 8.9µM*; SKOV3 invasion: -1%; p53null 39C tox: 26%; pS6 MEF inh: 6%; p53null 32C kill: 4%; NLuc sat counter: -3%; NLuc Km ctr: -3%; FLuc ctr PMP22: 2%; S16 viab conf: -6%; PMP22 txn conf: inconclusive

Results for COc1ccc(N2CCN(C(=O)C3CCCN(S(=O)(=O)c4ccc5c(c4)CCCN5C(C)=O)C3)CC2)cc1 (configuration not stated) ?
S16 F2sN tox: inconclusive; PMP22 txn: 14µM*; SKOV3 invasion: inactive; p53null 39C tox: -11%; pS6 MEF inh: 7.4µM*; p53null 32C kill: 2%

Results for C[C@@]12OC(=O)[C@]1([C@@H](O)[C@@H]1C=CCCC1)NC(=O)[C@H]2CCCl ?
SKOV3 invasion: -23%

What do the screens show for `c1ccc2c(CN3CCNCC3)cccc2c1`?
SKOV3 invasion: -4%

Results for CCNC(=O)C[C@@H]1N=C(c2ccc(Cl)cc2)c2cc(OC)ccc2-n2c(C)nnc21 ?
SKOV3 invasion: inactive

What do the screens show for `CN1[C@H]2CC(O)C[C@H]1[C@H]1O[C@H]12` (some centres not stated)?
SKOV3 invasion: -25%

How did Cc1ccc(C(=O)Nc2ccccc2)cc1S(=O)(=O)N1CCCC1 do in these assays?
S16 F2sN tox: 16%; PMP22 txn: -29%; SKOV3 invasion: 8%; p53null 39C tox: 22%; pS6 MEF inh: -4%; p53null 32C kill: inconclusive

How did COc1ccc2c(c[n+](C)c3c4cc5c(cc4ccc23)OCO5)c1OC do in these assays?
SKOV3 invasion: 23µM*

High-throughput results as filed in PubChem.
